Measurements taken from ChEMBL document CHEMBL4513216, “Probing the Open Global Health Chemical Diversity Library for Multistage-Active Starting Points for Next-Generation Antimalarials” (ACS Infect Dis, 2020).
The campaign covered roughly 69,000 compounds. About 8,600 (12%) showed an effect of 50% or more. The list comes from a sample in which strong results are over-represented; it also holds similar structures and randomly drawn compounds.

These compounds were tested on Plasmodium berghei (assay: Screen against P. berghei liver stage (PbLuc), transformed with Luciferase, at 10uM). Details: tested at 10 uM.
Format: functional, HepG2

Row | SMILES | INHIBITION
1 | Cc1cc(N(C)C)nc(N2CCn3c(C)nnc3C2)n1 | 51.1%
2 | CN(C)CCN1C(=O)CC[C@@H]2[C@H]1CCN2C(=O)c1ccc(C#N)cc1 | 70.4%
3 | COc1cccc(CN2CCC3(CCN(C(=O)C4CC=CC4)CC3)C2)c1 | 21.3%
4 | c1cc(CCNc2ncc(-c3cnccn3)c(C3CC3)n2)ccn1 | 28.5%
5 | O=C(Nc1ccc2c(c1)OCO2)c1ccc(N2CCCC2)nn1 | 43.8%
6 | COc1ccc(CCN(C)C2CCCN(Cc3noc(C)n3)C2)cc1 (centres undefined) | -42.3%
7 | COCC1c2c(cnn2CC2CC2)CCN1Cc1ccsc1 (centres undefined) | -37.9%
8 | c1ccc(-c2nnn3c2COC(CNCC2CCOCC2)C3)cc1 (centres undefined) | 44.9%
9 | CCOC[C@]12COC[C@H]1CN(Cc1ccc3c(c1)OCO3)C2 | 38.5%
10 | CCc1ncc(CN(CCc2ccccc2)Cc2cccs2)cn1 | 45.1%
11 | Cc1cc(=O)n2ncnc2n1CC(O)c1cc(Cl)ccc1Cl (centres undefined) | 29.8%
12 | CCc1cnc2c(c1Nc1ccc(C)c(F)c1)c(=O)n(C)c(=O)n2C | 53.1%
13 | Cc1[nH]ncc1C(=O)N(CC(C)C)CC(O)c1ccc(F)cc1 (centres undefined) | -12.1%
14 | CCCN1Cc2ccccc2NC(=O)C12CCNC2 (centres undefined) | 38.3%
15 | COc1ccc(CNc2nncs2)cc1F | 8.05%
16 | COCC(=O)NC1CC2(CCN(Cc3ccco3)CC2)c2ccccc21 (centres undefined) | 32.4%
17 | O=C1NC2(CCN(Cc3nccs3)CC2)CC1c1ccncc1 (centres undefined) | 48.9%
18 | COCC(NC(=O)c1ccco1)c1cccc(C(F)(F)F)c1 (centres undefined) | -31.6%
19 | O=S(=O)(N1CCN(CC2CC2)CC1)N1CCCC1c1ccco1 (centres undefined) | 31.9%
20 | NC(=O)c1cc2c(nc1N)CCN(C(=O)C1CCCCC1)C2 | 62.9%
21 | Cn1cnnc1-c1ccnc(NCc2ccc3c(c2)OCCO3)c1 | 42.3%
22 | CCCS(=O)(=O)N1C[C@@H](OCc2ccncc2)[C@H]2OCCC[C@H]21 | -7.2%
23 | Cc1ncsc1CCN(C)C(=O)CN1CCOC1=O | 61.8%

Row | SMILES | INHIBITION
24 | Cc1nonc1CN(C)c1nc(-c2cccnc2)nc2c1CCNC2 | 81.1%
25 | COc1ccc(CCNC(=O)NCC(O)c2cccc(F)c2)cc1 (centres undefined) | 12.7%
26 | Cc1nc(C)n(CC2CN(Cc3cccc(C#N)c3)CCO2)n1 (centres undefined) | 10.5%
27 | CSCc1cc(F)ccc1CNCc1cccnc1 | 35.4%
28 | CN(C)c1nccc(N(C)Cc2nc3ccccc3n2C)n1 | 55.5%
29 | Cc1c[nH]c(CN2CCCn3nc(CNS(C)(=O)=O)cc3C2)n1 | 66.6%
30 | CCc1cc(N2CCC(Nc3ccc4nnc(C)n4n3)CC2)ncn1 | 46.4%
31 | Cc1cc(N2CCN(Cc3cn(C)nc3C)CC2)cc(C2CCCN2)n1 (centres undefined) | -10%
32 | Cn1cc(CN2CCc3onc(C(=O)Nc4cccnc4)c3C2)cn1 | 43.4%
33 | COc1ccccc1C1CCN(c2ccc3cc[nH]c3n2)CC1 | 88.2%
34 | COCCc1noc(CN(C)c2nc(C)cc(C)n2)n1 | 47.6%
35 | COc1ccc2c(OCC(=O)NC(C)(C)C)ccnc2c1 | 29.6%
36 | CC(C)n1cnnc1CNC(=O)c1cnc2ccccc2n1 | -4.73%
37 | CCc1nc(C)c(-c2nccn2CC2CCN(C3CCCC3)CC2)[nH]1 | 22.5%
38 | COc1ccccc1C1SCC(=O)Nc2c1c(=O)[nH]n2C1CCCCC1 (centres undefined) | -2.39%
39 | CS(=O)(=O)N1CCOC2(CCN(c3nccs3)CC2)c2ccccc21 | 5.36%
40 | CN1CCC(Cc2cncc(-c3ccccc3C(=O)O)n2)C1 (centres undefined) | 56%
41 | CCc1ccc(C(=O)Nc2cc(N3CCNC3=O)ccc2Cl)o1 | 32.9%
42 | CN1CCN(C[C@@H]2CN(C3Cc4ccccc4C3)C[C@@H]2CO)CC1 | 8.51%
43 | COCCOc1ncccc1C(=O)N1CCCCC1c1nccs1 (centres undefined) | -38.7%
44 | CCCS(=O)(=O)NC1CCN(c2cccc(F)c2C#N)CC1 | 25.4%
45 | Cc1cc(N(C)Cc2cc(C(C)(C)C)n[nH]2)nc(-c2cccnc2)n1 | 76.5%
46 | COCCn1cc(CC(=O)Nc2c(C)nn(C)c2C)c2ccccc21 | 37.8%

Row | SMILES | INHIBITION
47 | CS(=O)(=O)N1CCCC(C(=O)Nc2cnn(COCC(F)(F)F)c2)C1 (centres undefined) | 4.08%
48 | COc1ccc(CN2CCO[C@@H]3C[C@@H](C(=O)NC(C)C)C[C@H]32)cc1 | 26.5%
49 | CC(C)n1nc2c(cc1=O)CN(c1ncnc3sccc13)CC2 | 88.5%
50 | CC(C)c1nc(CN(C)C(=O)[C@H](N)Cc2ccc(Cl)cc2)cs1 | 17.2%
51 | CC(C)n1nc2c(cc1=O)CN(CCOc1cccc(C#N)c1)CC2 | 23.1%
52 | Cc1cc(CN2CCC(C3CCN(CCc4ccccc4)C3)CC2)[nH]n1 (centres undefined) | 11.9%
53 | Cc1nc(N)nc(C)c1Cc1nc(C2CC2)n[nH]1 | 32.3%
54 | Cc1cnc(C(=O)N2CCCC(n3nc(C)nc3C)C2)cn1 (centres undefined) | 7.12%
55 | CCN(Cc1ccccc1)Cc1nc2c(cnn2C)c(=O)[nH]1 | -51.5%
56 | C[C@H]1C(=O)NC[C@H]2CN(CCc3ccccc3)C[C@H]21 | -23.3%
57 | CN(Cc1noc(C2CC2)n1)C1CCN(Cc2nnc(C3CC3)o2)C1 (centres undefined) | 51.6%
58 | O=C(C1CCCN(Cc2cccc(F)c2)C1)N1CCc2sccc2C1 (centres undefined) | 14.1%
59 | COc1cccc(C2CCCN2C(=O)CC2=CSC3=NCCCN23)c1 (centres undefined) | -11.6%
60 | COc1ccccc1CNC(=O)CNc1ccccc1C(C)=O | -33.4%
61 | CCCn1nc(C)c(C(=O)N[C@@H]2CC[C@@H](N3CCCC3)[C@@H]2O)c1C | 1.65%
62 | COC1CCN(CC(=O)NCc2ccc(OCC(N)=O)cc2)CC1 | 2.45%
63 | Cc1nc(-c2cccc(N3CCC(N[C@@H]4CCOC4)CC3)c2)cs1 | 44.1%
64 | OCC1CCN(Cc2cc3c(cc2Br)OCCO3)CC1 | 34.5%
65 | CNC(=O)CCc1cc(C)nc(C2CCN(C3CCCCC3)CC2)c1 | 15.58%
66 | COc1ccc(CNC(Cc2ccsc2)c2ccc(C)cn2)cc1OC (centres undefined) | 44.3%
67 | CN(C)C(=O)c1sc2ncccc2c1C1CNCCO1 (centres undefined) | 12.8%
68 | Fc1ccc(OCCNC2CCN(Cc3ccncc3)CC2)c(F)c1 | 61.3%
69 | Cc1nc(CN2CCCC(NCCOc3ccccc3C#N)C2)no1 (centres undefined) | 44.1%
